Inconclusive results are not listed. Unmarked numbers belong to inactive results. The source made the active and inactive calls. Calls follow the shape of the dose curve; as a rule, active = well fitted activation curve with a large enough effect; inconclusive = small, poorly fitted or top-dose-only effect; inactive = no such curve, though single readings can be large or run the other way.
% is scaled to controls: 0 for no effect and ±100 for the full control effect; potency is read from the fitted curve at half-maximal effect.

For this experiment, the target named is Rap guanine nucleotide exchange factor 4 (Homo sapiens) (UniProt Q8WZA2). The experiment in a line: Confirmatory qHTS for agonist of cAMP-regulated guanine nucleotide exchange factor 4 (EPAC2) (AID 1645884).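 Also: nucleotide exchange releases bodipy-GDP from Rap1 and this lowers its fluorescence; nearly all actives have a fitted effect of over 65% in size.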 The conditions noted are these: EPAC2 GEF activity, Rap1B-BODIPY-GDP fluorescence; series mostly up to 154 µM; activation: at the top concentration. Background: In qHTS, concentration-response curves come from the screen itself.
Rap guanine nucleotide exchange factor 4 (Homo sapiens), sequence (Q8WZA2 whole entry, looked up): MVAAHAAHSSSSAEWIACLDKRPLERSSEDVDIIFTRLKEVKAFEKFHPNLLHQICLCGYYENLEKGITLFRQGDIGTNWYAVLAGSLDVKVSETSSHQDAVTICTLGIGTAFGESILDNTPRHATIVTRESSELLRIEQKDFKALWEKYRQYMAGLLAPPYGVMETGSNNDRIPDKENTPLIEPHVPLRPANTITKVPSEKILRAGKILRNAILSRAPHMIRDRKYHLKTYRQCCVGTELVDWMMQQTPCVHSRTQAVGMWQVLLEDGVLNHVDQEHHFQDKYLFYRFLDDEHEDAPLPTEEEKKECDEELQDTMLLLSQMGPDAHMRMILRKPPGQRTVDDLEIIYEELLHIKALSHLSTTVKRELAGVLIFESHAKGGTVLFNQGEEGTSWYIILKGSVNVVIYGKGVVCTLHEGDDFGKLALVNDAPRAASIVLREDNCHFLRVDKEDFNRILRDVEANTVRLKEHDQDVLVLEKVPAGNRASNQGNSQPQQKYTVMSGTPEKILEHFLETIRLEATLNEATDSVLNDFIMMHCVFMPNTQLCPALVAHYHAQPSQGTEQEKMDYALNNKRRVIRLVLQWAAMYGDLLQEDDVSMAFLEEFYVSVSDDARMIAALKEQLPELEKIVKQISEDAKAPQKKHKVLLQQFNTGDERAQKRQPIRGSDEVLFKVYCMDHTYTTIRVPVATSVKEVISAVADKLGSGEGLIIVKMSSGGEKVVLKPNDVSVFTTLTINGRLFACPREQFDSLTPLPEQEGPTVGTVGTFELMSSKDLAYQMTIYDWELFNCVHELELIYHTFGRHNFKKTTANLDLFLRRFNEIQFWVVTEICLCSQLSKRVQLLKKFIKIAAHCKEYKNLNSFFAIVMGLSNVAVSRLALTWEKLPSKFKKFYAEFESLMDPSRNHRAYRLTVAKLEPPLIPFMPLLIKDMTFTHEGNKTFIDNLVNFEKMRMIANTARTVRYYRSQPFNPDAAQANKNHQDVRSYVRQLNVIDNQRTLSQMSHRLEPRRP
With `CN(C)c1ccc(C2C=C(c3ccc(Cl)cc3OC(F)F)Nc3ncnn32)cc1` (configuration not stated), the activation was 4.39% [at 17.1 µM, percent relative to cAMP agonist control]. For the compound `O=C1/C(=C/C=C/c2ccccc2)Oc2c1ccc(O)c2CN1CCN(CCO)CC1`, the activation is 17.5% [at 17.1 µM, percent relative to cAMP agonist control].

In the case of `O=S(=O)(NCC(c1ccco1)N1CCc2ccccc21)c1ccccc1` (configuration not stated), the activation was 5.38% [at 17.1 µM, percent relative to cAMP agonist control].

In the case of `Cc1cccc(C(C)C)c1-n1nnnc1-c1ccccc1`, the activation is 6.22% [at 17.1 µM, percent relative to cAMP agonist control]. For the compound `COC(=O)c1cc(C(=O)c2ccc(Cl)cc2)n2c(=O)/c(=C\N(C)C)sc12`, the Potency was 100 µM (active). In the case of `O=C(N/N=C/c1cc(Cl)cc([N+](=O)[O-])c1O)NC12CC3CC(CC(C3)C1)C2`, the “activation” value is -23.3%.

For `O=C(c1cccs1)N(Cc1cccnc1)c1nc2c(Cl)cccc2s1`, the “activation” value was -0.248% [at 83.8 µM, percent relative to cAMP agonist control]. For the compound `COc1ccc(OC)c(/C=C/c2nc3ccccc3nc2C)c1`, the Potency is 79.3 µM (active). Still for that read-out and setting: the same measure for `CCOc1ccc2c(ccc(/C=C/c3cc(C)c4cccnc4c3O)[n+]2C)c1`: 70.8 µM (active). `Cn1c(=O)c(C#N)c(-c2ccc(F)cc2)c2cc(C(=O)c3cc(Cl)cc(Cl)c3O)cnc21`: the “activation” value is 0%.

As for `CC(C)(C)C1CCc2c(sc(NC(=O)CCC(=O)O)c2C(=O)Nc2ccccc2C(F)(F)F)C1` (configuration not stated), the “activation” value is -6.58% [at 83.8 µM, percent relative to cAMP agonist control]. Still for that read-out and setting: the same measure for `CCOC(=O)C1CCCN(c2c(C(=O)c3ccccc3)cnc3ccc(OC)cc23)C1` (configuration not stated): 6.11% [at 17.1 µM, percent relative to cAMP agonist control].

Source of the values: PubChem BioAssay (NCATS).
